# Reference: the supplement of paper PMC8728848
# Shown is part of a subset that was picked to be rich in the strongest signals.
# B1: Blon0732mut (Bifidobacterium longum) (protein)
# chain: MPTSEHKADDATRHLTLIPAPVTLEYTHGTALIGPLVTIEDADQSWETLPIEQLSDELRHRYGVTVLRRRTHGTVISLGLDSRLAHDEYTLDVSESEGIRVRGGGESGLRYGLQTLRQIIGQTSRAIPCLHIQDKPAFAVRAYSLDVTRGRVPTMEFLTWFVDQLALYKYNQFQLYVEHAFAFVELSEAWRGTDPLTAADITYLDEYCARRGIELVPSLATFGHMYMNLRTREHRGLGEFPEDADRPFSFIERMEHHTLNAADPKAHDFASRLIEEYAPLFRSKSFNIGGNETFDLGRGRSAQDAPEAGRDELYAGFVRDLCETLARHGRQPMLWADIALESPRTMDLLPGDITMLNWMYEPQIDESKIQTIATQGRRQFVCPAVRAWSRFFPDYAGAWLNTYHMALAGTKYDAEGMVVTDWGDYGHVNDPRLSVPGLCYGAQNAWNPIEIDAHEMNRRISALVYGDESGRIMDCLARIDSDGVSFPWDLAVQVLELEYGSGTGALNMDVAACMERSSGGKLTLDRTLGCDDARRRMLQWNRERIERRRDCDQVLRDCGDAFAGLDKGGLTAEFLSVMLDGQRLFNELGEELLALADGKDVGSGANRLAADLELWFERYRAQWLSVGRHAELARIAHVVWSLADILRRGAL
# Legend:
# Test in all cases: glycan array binding signal (z-score within array); higher = stronger binding
# Settings in all cases: glycan notation: IUPAC condensed, linker removed
# [1] = molecular target: Fuc(a1-2)Gal(b1-3)GalNAc(b1-3)Gal
# Procedure, shortened: (§1)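 Arrays were curated from the Consortium for Functional Glycomics database, 3228 in total, and kept only where the protein sequence was available. Binding is expressed as a within-array Z-score. This score was averaged across arrays of the same protein sequence at different concentrations or buffers and across linkers, and negative values can be read as non-binding.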
# [2] = molecular target: Fuc(a1-2)Gal(b1-3)[Fuc(a1-4)]GlcNAc
# Procedure, shortened: as §1
# [3] = molecular target: Fuc(a1-2)Gal(b1-3)[Fuc(a1-4)]GlcNAc(b1-3)[Gal(b1-4)GlcNAc(b1-6)]Gal(b1-4)Glc
# Procedure, shortened: as §1
# [4] = molecular target: Fuc(a1-2)Gal(b1-4)GlcNAc(b1-3)Gal(b1-4)GlcNAc(b1-2)Man(a1-3)[Fuc(a1-2)Gal(b1-4)GlcNAc(b1-3)Gal(b1-4)GlcNAc(b1-2)Man(a1-6)]Man(b1-4)GlcNAc(b1-4)GlcNAc
# Procedure, shortened: as §1
# [5] = molecular target: Fuc(a1-2)Gal(b1-4)[Fuc(a1-3)]GlcNAc(b1-3)Gal(b1-4)[Fuc(a1-3)]GlcNAc
# Procedure, shortened: as §1
# [6] = molecular target: Fuc(a1-2)[Gal(a1-3)]Gal(b1-4)GlcNAc(b1-2)Man(a1-3)[Fuc(a1-2)[Gal(a1-3)]Gal(b1-4)GlcNAc(b1-2)Man(a1-6)]Man(b1-4)GlcNAc(b1-4)GlcNAc
# Procedure, shortened: as §1
# [7] = molecular target: Fuc(a1-2)[Gal(a1-3)]Gal(b1-4)GlcNAc(b1-3)GalNAc
# Procedure, shortened: as §1
# [8] = molecular target: Fuc(a1-2)[GalNAc(a1-3)]Gal(b1-3)GlcNAc(b1-6)GalNAc
# Procedure, shortened: as §1
# [9] = molecular target: Fuc(a1-2)[GalNAc(a1-3)]Gal(b1-4)GlcNAc(b1-2)Man(a1-3)[Fuc(a1-2)[GalNAc(a1-3)]Gal(b1-4)GlcNAc(b1-2)Man(a1-6)]Man(b1-4)GlcNAc(b1-4)GlcNAc
# Procedure, shortened: as §1
# [10] = molecular target: Fuc(a1-2)[GalNAc(a1-3)]Gal(b1-4)GlcNAc(b1-3)Gal(b1-4)GlcNAc(b1-3)Gal(b1-4)GlcNAc
# Procedure, shortened: as §1
# [11] = molecular target: Fuc(a1-2)[GalNAc(b1-3)]Gal
# Procedure, shortened: as §1
# [12] = molecular target: Fuc(a1-3)[GalNAc(b1-4)]GlcNAc
# Procedure, shortened: as §1
# [13] = molecular target: Gal(a1-3)Gal(b1-4)GlcNAc(b1-2)Man
# Procedure, shortened: as §1
# [14] = molecular target: Gal(a1-3)Gal(b1-4)GlcNAc(b1-2)Man(a1-3)[Gal(a1-3)Gal(b1-4)GlcNAc(b1-2)Man(a1-6)]Man(b1-4)GlcNAc(b1-4)GlcNAc
# Procedure, shortened: as §1
# [15] = molecular target: Gal(a1-3)[Gal(a1-4)]Gal(b1-4)GlcNAc
# Procedure, shortened: as §1
# Gal(a1-4)Gal(b1-4)Glc = molecular target: Gal(a1-4)Gal(b1-4)Glc
# Procedure, shortened: as §1
# [16] = molecular target: Gal(b1-3)[Fuc(a1-4)]GlcNAc(b1-2)Man
# Procedure, shortened: as §1
# [17] = molecular target: Gal(b1-3)[Fuc(a1-4)]GlcNAc(b1-3)Gal(b1-3)[Fuc(a1-4)]GlcNAc
# Procedure, shortened: as §1
# [18] = molecular target: Gal(b1-4)GalNAc(a1-3)[Fuc(a1-2)]Gal(b1-4)GlcNAc
# Procedure, shortened: as §1
# Gal(b1-4)GlcNAc(b1-2)Man = molecular target: Gal(b1-4)GlcNAc(b1-2)Man
# Procedure, shortened: as §1
# [19] = molecular target: Gal(b1-4)GlcNAc(b1-6)GalNAc
# Procedure, shortened: as §1
# Gal(b1-6)Gal = molecular target: Gal(b1-6)Gal
# Procedure, shortened: as §1
# Gal3S(b1-3)GalNAc = molecular target: Gal3S(b1-3)GalNAc
# Procedure, shortened: as §1
# Gal3S(b1-4)GlcNAc = molecular target: Gal3S(b1-4)GlcNAc
# Procedure, shortened: as §1
# [20] = molecular target: Gal3S(b1-4)[Fuc(a1-3)]Glc6S
# Procedure, shortened: as §1
# [21] = molecular target: Gal3S(b1-4)[Fuc(a1-3)]GlcNAc
# Procedure, shortened: as §1
# Gal4S6S(b1-4)GlcNAc = molecular target: Gal4S6S(b1-4)GlcNAc
# Procedure, shortened: as §1
# [22] = molecular target: GalNAc(b1-4)GlcNAc(b1-2)Man
# Procedure, shortened: as §1
# GalNAc(b1-4)GlcNAc6S = molecular target: GalNAc(b1-4)GlcNAc6S
# Procedure, shortened: as §1
# [23] = molecular target: GlcNAc(b1-2)Man(a1-3)[GlcNAc(b1-4)][GlcNAc(b1-2)Man(a1-6)]Man(b1-4)GlcNAc(b1-4)[Fuc(a1-6)]GlcNAc
# Procedure, shortened: as §1
# GlcNAc(b1-3)Fuc = molecular target: GlcNAc(b1-3)Fuc
# Procedure, shortened: as §1
# [24] = molecular target: GlcNAc(b1-3)Gal(b1-4)GlcNAc(b1-2)[GlcNAc(b1-3)Gal(b1-4)GlcNAc(b1-6)]Man(a1-6)[GlcNAc(b1-3)Gal(b1-4)GlcNAc(b1-2)Man(a1-3)]Man(b1-4)GlcNAc(b1-4)GlcNAc
# Procedure, shortened: as §1
# [25] = molecular target: GlcNAc(b1-3)[GlcNAc(b1-4)][GlcNAc(b1-6)]GlcNAc
# Procedure, shortened: as §1
# [26] = molecular target: GlcNAc(b1-4)GlcNAc(b1-4)GlcNAc
# Procedure, shortened: as §1
# [27] = molecular target: GlcNAc(b1-6)Gal(b1-4)GlcNAc
# Procedure, shortened: as §1
# [28] = molecular target: Man(a1-3)[Man(a1-6)]Man(b1-4)GlcNAc(b1-4)GlcNAc
# Procedure, shortened: as §1
# [29] = molecular target: Neu5Ac(a2-3)Gal(b1-3)GalNAc(b1-4)[Neu5Ac(a2-8)Neu5Ac(a2-3)]Gal(b1-4)Glc
# Procedure, shortened: as §1
# [30] = molecular target: Neu5Ac(a2-3)Gal(b1-3)GlcNAc
# Procedure, shortened: as §1
# [31] = molecular target: Neu5Ac(a2-3)Gal(b1-3)GlcNAc(b1-4)Gal(b1-4)Glc
# Procedure, shortened: as §1
# [32] = molecular target: Neu5Ac(a2-3)Gal(b1-3)[Fuc(a1-4)]GlcNAc(b1-3)Gal(b1-3)[Fuc(a1-4)]GlcNAc
# Procedure, shortened: as §1
# [33] = molecular target: Neu5Ac(a2-3)Gal(b1-3)[Fuc(a1-4)]GlcNAc(b1-3)Gal(b1-4)[Fuc(a1-3)]GlcNAc
# Procedure, shortened: as §1
# [34] = molecular target: Neu5Ac(a2-3)Gal(b1-4)[Fuc(a1-3)]GlcNAc(b1-3)GalNAc
# Procedure, shortened: as §1
# [35] = molecular target: Neu5Ac(a2-3)Gal(b1-4)[Fuc(a1-3)]GlcNAc(b1-6)[Gal(b1-3)]GalNAc
# Procedure, shortened: as §1
# [36] = molecular target: Neu5Ac(a2-6)Gal(b1-4)GlcNAc(b1-3)Gal(b1-4)[Fuc(a1-3)]GlcNAc(b1-3)Gal(b1-4)[Fuc(a1-3)]GlcNAc
# Procedure, shortened: as §1
# [37] = molecular target: Neu5Ac(a2-6)Gal(b1-4)GlcNAc(b1-6)[Gal(b1-3)]GalNAc
# Procedure, shortened: as §1
# [38] = molecular target: Neu5Gc(a2-3)Gal(b1-3)GlcNAc
# Procedure, shortened: as §1
# Neu5Gc(a2-3)Gal(b1-4)Glc = molecular target: Neu5Gc(a2-3)Gal(b1-4)Glc
# Procedure, shortened: as §1
binder,measurement,setting,value
B1,glycan array binding signal (z-score),[1],-1.26
same,glycan array binding signal (z-score),[2],0.087
same,glycan array binding signal (z-score),[3],-0.87
same,glycan array binding signal (z-score),[4],-0.325
same,glycan array binding signal (z-score),[5],0.489
same,glycan array binding signal (z-score),[6],-0.864
same,glycan array binding signal (z-score),[7],-0.533
same,glycan array binding signal (z-score),[8],-0.809
same,glycan array binding signal (z-score),[9],0.397
same,glycan array binding signal (z-score),[10],0.035
same,glycan array binding signal (z-score),[11],0.44
same,glycan array binding signal (z-score),[12],1.89
same,glycan array binding signal (z-score),[13],-0.505
same,glycan array binding signal (z-score),[14],0.086
same,glycan array binding signal (z-score),[15],5.9
same,glycan array binding signal (z-score),Gal(a1-4)Gal(b1-4)Glc,2.6
same,glycan array binding signal (z-score),[16],-0.411
same,glycan array binding signal (z-score),[17],-0.751
same,glycan array binding signal (z-score),[18],0.345
same,glycan array binding signal (z-score),Gal(b1-4)GlcNAc(b1-2)Man,1.31
same,glycan array binding signal (z-score),[19],0.168
same,glycan array binding signal (z-score),Gal(b1-6)Gal,-0.313
same,glycan array binding signal (z-score),Gal3S(b1-3)GalNAc,1.16
same,glycan array binding signal (z-score),Gal3S(b1-4)GlcNAc,-0.019
same,glycan array binding signal (z-score),[20],4.3
same,glycan array binding signal (z-score),[21],3.42
same,glycan array binding signal (z-score),Gal4S6S(b1-4)GlcNAc,2.26
same,glycan array binding signal (z-score),[22],0.028
same,glycan array binding signal (z-score),GalNAc(b1-4)GlcNAc6S,-0.46
same,glycan array binding signal (z-score),[23],-0.15
same,glycan array binding signal (z-score),GlcNAc(b1-3)Fuc,-1.38
same,glycan array binding signal (z-score),[24],3.03
same,glycan array binding signal (z-score),[25],5.26
same,glycan array binding signal (z-score),[26],-0.223
same,glycan array binding signal (z-score),[27],0.074
same,glycan array binding signal (z-score),[28],-0.261
same,glycan array binding signal (z-score),[29],3.81
same,glycan array binding signal (z-score),[30],-0.428
same,glycan array binding signal (z-score),[31],0.176
same,glycan array binding signal (z-score),[32],-0.898
same,glycan array binding signal (z-score),[33],-0.002
same,glycan array binding signal (z-score),[34],2.5
same,glycan array binding signal (z-score),[35],0.262
same,glycan array binding signal (z-score),[36],2.6
same,glycan array binding signal (z-score),[37],0.982
same,glycan array binding signal (z-score),[38],-0.667
same,glycan array binding signal (z-score),Neu5Gc(a2-3)Gal(b1-4)Glc,2.58
